The list is not random: actives were taken first. Their share in the collection is about 12%.
L major viab – Leishmania major promastigote growth inhibition. Leishmania major promastigotes, resazurin fluorescence viability. inhibition, % at 10 µM. actives 9% (n = 200,000); in the data active = inhibition above about 50%;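 also: promastigotes grown with compound for 44 hours at 28 °C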
WT yeast gro inh – growth inhibition of WT yeast, mitochondrial fusion screen. mitochondrial fusion phenotypic screen, WT strain. inhibition, % at 10 µM. actives 2.1% (n = 190,000). AID 1362; in the data active = inhibition above about 58%; tested in S. cerevisiae
Cl transport mod – modulates chloride dependent transport by human KCC2. B-score of Tl+ flux slope (higher = more flux/activation; lower = inhibition) at 10 µM. actives 2.2% (n = 190,000). AID 1456. KCC2 cells, thallium flux FluoZin-2 fluorescence;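 active = thallium flux slope and its plate-corrected score both differing from the plate sample mean at a set confidence after two filtering rounds, in either direction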;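 also: slope of fluorescence scaled to starting intensity during 10 to 20 s after thallium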
Ins promoter up – MIN6 insulin promoter up-regulation. z-score at 5 µM. MIN6 insulin promoter-GFP reporter, high-content imaging; hits give high values. AID 1625. actives 0.3% (n = 190,000);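 active = z-score above 3 at 5 µM with at least 500 cells counted in the well; inconclusive = wells under 500 cells, flagged as cytotoxic or low count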
ROMK primary – modulates human ROMK potassium channel activity. P48048. actives 2% (n = 130,000). B-score at 10 µM. Tet-inducible ROMK, thallium flux fluorescence; actives lie on both sides;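 active = signal ratio slope over the read window, or its plate-corrected B-score, at least 3 SD from the plate mean, either direction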;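 also: B-score of the F/F0 ratio slope over 7 to 12 s after thallium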
Insulin prom inh – TRM-6 insulin promoter activity inhibition; TRM-6 cells (human fetal islet line), insulin promoter-eGFP reporter, imaging; reporter expression induced with tamoxifen; inhibition, % at 2 µM; actives 0.9% (n = 130,000); AID 1273;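 active = inhibition above the mean plus 3 SD, with well images judged a real hit on visual review, cut at about 60% in these data, passing the limit was not always enough; inconclusive = inhibition over the cutoff but images rejected on review; inactive = inhibition not above the cutoff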
A number is an active result; – = inactive; ? = inconclusive; · = no result given.

SMILES | L major viab | WT yeast gro inh | Cl transport mod | Ins promoter up | ROMK primary | Insulin prom inh
Cc1ccc(C)c(Cn2cnc3c(nnn3-c3ccc(F)cc3)c2=O)c1 | – | – | – | – | · | ·
CCC(=O)N1c2ccc(S(=O)(=O)CCC(=O)N3CCn4c3nc3ccccc34)cc2CC1C (stereo not drawn) | 78.7 | – | · | – | – | –
Cc1ccc(Cl)cc1NC(=O)C[n+]1ccc(Cc2ccc([N+](=O)[O-])cc2)cc1 | – | – | – | – | – | –
O=C1C2ON(c3ccccc3)C(c3ccncc3)C2C(=O)N1c1ccccc1 (stereo not drawn) | – | – | – | – | – | 73
O=C(Nc1ccccc1)c1cccnc1N1CCCC1 | – | – | · | – | – | –
O=C(O)C(Cc1ccccc1)N1C(=O)/C(=C/c2cccc3ccccc23)SC1=S (stereo not drawn) | – | – | -7.2 | – | · | –
COc1ccc(CC(=O)NCc2ccccn2)cc1OC | – | – | · | – | – | ·
C=CCNS(=O)(=O)c1ccc(N2C(=O)c3ccccc3C2=O)cc1 | – | – | – | – | – | ·
Cc1cccc(-c2nnc3sc(-c4ccccc4C)nn23)c1 | – | 68.5 | – | – | – | –
FC(F)Oc1ccc(NC(=S)N2CCN(Cc3ccccc3)CC2)cc1 | 80 | – | – | – | – | –
CCOC(=O)NCc1cc(-c2nn(C)c(=O)c3ccccc23)ccc1C | – | – | – | – | – | –
COc1ccc(COc2cc(-c3cccc(OC)c3)nc3ccc(N)cc23)cc1 | 76.2 | – | – | · | – | –
CCOCCCNCc1cccc(OC)c1 | 81.8 | – | · | – | · | ·
Cc1nn(CC(=O)N/N=C/c2cccs2)c(C)c1[N+](=O)[O-] | · | · | – | – | · | ·
CCN1CCS/C1=C/C=C/C1=[N+](CC)CCS1 | 100 | – | – | ? | – | –
CC1CN(S(=O)(=O)c2ccc(NC(=O)c3cc(-c4ccccc4O)n[nH]3)cc2)CC(C)O1 (stereo not drawn) | 100 | – | – | – | – | ·
CC1(C)Cc2c(sc3ncn4nnnc4c23)CO1 | · | · | · | – | – | ·
COCCCN(C(=S)Nc1ccc(OC)cc1)C(C)c1ccncc1 (stereo not drawn) | – | – | – | – | – | ·
COc1cc(C(=O)NCCc2ccc(S(=O)(=O)N3CCCC3)cc2)cc(OC)c1OC | – | – | – | – | – | ·
Clc1ccc(N2CCN(c3nc4nonc4nc3N3CCSCC3)CC2)nc1 | – | – | – | – | – | ·
Cc1ccc(NC(=O)Cc2nc(CCl)cs2)cc1 | 67.8 | – | – | – | · | –
CCOC(=O)C1=C(CP(=O)(c2ccccc2)c2ccccc2)NC(=O)NC1c1ccc(Cl)cc1 (stereo not drawn) | – | – | – | – | · | ·
Cc1ccc(S(=O)(=O)CCC(=O)c2ccc(O)cc2O)cc1 | 100 | – | – | – | – | –
CCn1c(=O)n(CC)c2cc(S(=O)(=O)Nc3cc(C)cc(C)c3C#N)ccc21 | – | · | · | – | – | –
CSc1nc2ccccc2n1C(=O)Oc1ccccc1 | – | – | – | – | · | 87
SMILES | L major viab | WT yeast gro inh | Cl transport mod | Ins promoter up | ROMK primary | Insulin prom inh
CCOC(=O)C(=O)NNc1ccccc1C | 71.7 | – | – | – | – | –
O=C(c1cccc(Br)c1)N1CCN(c2cnn(-c3ccccc3)c(=O)c2Cl)CC1 | 84 | – | – | – | – | ·
C/C(=N\Nc1ccc(C#N)cc1[N+](=O)[O-])c1ccc(O)cc1 | · | · | – | – | · | ·
CN(C)S(=O)(=O)c1ccc(C(=O)Nc2nc(-c3cc4ccccc4o3)cs2)cc1 | – | – | – | – | – | –
Cc1cccc2c1Sc1ccccc1CC2=O | – | – | · | – | · | –
CN1CCCC(OC(=O)c2ccc(Cl)cc2)C1 (stereo not drawn) | · | · | – | · | · | ·
CN(C)C(=O)N1CCC(C(=O)NCc2ccc3c(c2)OCO3)CC1 | – | – | · | – | · | –
c1cnc(N2CCN(c3ncnc4c3oc3ccccc34)CC2)nc1 | · | · | · | – | · | ·
CCOC(=O)CSc1cccc2cccnc12 | 91.5 | – | 15.5 | – | · | –
Cc1ccc(Cn2c(C(=O)NCCCN3CCOCC3)cc3sccc32)cc1 | 87 | – | – | – | · | ·
COc1cc(/C=N/OCC(=O)NC2CCS(=O)(=O)C2)ccc1OC(F)F (stereo not drawn) | – | – | – | – | – | ·
COC(=O)c1sccc1NC(=O)c1cc(-c2cc(C)ccc2C)nc2ccccc12 | – | – | · | – | – | ·
COc1cc(/C=C/C(=O)OCC(=O)NCc2ccco2)ccc1OCC#N | – | – | – | – | – | ·
COc1ccc(NC(=O)c2nc[nH]c2C(=O)N[C@H](C)c2ccccc2)cc1 | · | · | – | – | · | ·
C=C(C)C1CCC(C)=C1COC(=O)Nc1ccccc1 (stereo not drawn) | 96 | – | – | – | · | –
COc1cccc(-c2cc3nc4c(c(NCC(C)(C)CN(C)C)n3n2)CCCC4)c1 | 77 | – | – | – | · | –
O=C(NCc1cccnc1)C(=O)NCC(c1ccco1)N1CCOCC1 (stereo not drawn) | – | – | – | – | – | ·
CCOc1ccc(S(=O)(=O)N/N=C2/CCCC(=O)C2)cc1 | – | – | – | – | – | –
O=C(/C=C/c1cccc(Cl)c1)N1CCC(Cc2ccccc2)CC1 | 50 | 65 | – | – | – | –
CCSc1cc(N2CCCC2)nc(-c2ccc(C)cc2)n1 | – | – | – | – | – | ·
COc1cc(-c2nc(-c3ccc4c(c3)-c3ccccc3S4(=O)=O)c(-c3ccccc3)[nH]2)cc(OC)c1OC | 99 | – | – | ? | · | –
Cc1ccc(OCC(=O)Nc2ccc(O)c(-c3nc4ccccc4o3)c2)cc1 | – | – | – | – | · | –
COc1ccc(N2CCC(CNC(=S)Nc3cccc(OC)c3)C2)cc1 (stereo not drawn) | 60 | – | – | – | – | –
O=C(N/N=C/c1ccc([N+](=O)[O-])o1)c1cn2ccc3ccccc3c2n1 | · | · | – | – | – | ·
CN(c1ccccc1)S(=O)(=O)c1cccc(NC(=O)CC(C)(C)C)c1 | 96 | – | – | · | · | –
SMILES | L major viab | WT yeast gro inh | Cl transport mod | Ins promoter up | ROMK primary | Insulin prom inh
CN(C)c1ccc(/C=C2\SC(=O)N(CCc3nnc(N)s3)C2=O)cc1 | · | · | – | 3.27 | · | ·
CC1=NN(c2ccccc2)C(=O)/C1=C/c1cc2cc(C)ccc2nc1N1CCCCC1 | 90.0 | 71.1 | · | – | · | –
COc1ccc(N2CCN(C(=O)CSc3ncccc3-c3nc4ccccc4[nH]3)CC2)cc1 | 58 | – | – | – | · | –
CCOC(=O)c1c(NC(=O)c2ccco2)sc2c1CCCC2 | – | – | – | – | – | ·
S=C(NCc1ccccn1)Nc1ccccc1 | – | – | – | – | – | –
CN(c1ccccc1)S(=O)(=O)c1ccc(C(=O)NCC2CCCO2)cc1 (stereo not drawn) | – | – | – | – | – | –
Cc1ccc(NCCc2ccc(C)nc2)cc1 | – | – | – | – | · | 75
Cc1[nH]n(-c2ccc([N+](=O)[O-])cc2)c(=O)c1C=NCCN1CCN(C(=O)c2ccccc2)CC1 | – | – | · | · | – | –
Cc1ccc2nc(N/N=C/c3ccccc3F)nc(-c3ccccc3)c2c1 | – | 64 | – | – | · | ·

Screening data from PubChem.
